Test results from PubChem BioAssay (NCATS).
Records with an inconclusive call do not appear. Calls of active or inactive are those of the source. Unless noted, calls follow the shape of the dose curve; as a rule, active = well fitted curve in the direction sought with a large enough effect; inconclusive = small, poorly fitted or top-dose-only effect, or another doubt; inactive = no such curve, though single readings can be large; an effect the other way counts as inactive or inconclusive.

Legend:
[1] = Cell Viability - LYMP2-009 (AID 968);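 also: cells exposed to compound for 24 h at 37 °C; nearly all actives have a fitted effect of over 55% in size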; also: potency is read from the fitted curve at half-maximal effect
[2] = Cell Viability - LYMP2-011 (AID 969);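 also: cells exposed to compound for 24 hours; nearly all actives have a fitted effect of over 60% in size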; also: potency is read from the fitted curve at half-maximal effect
Procedure, shortened: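 2500 cells/well, 5 hr 37 C; compound added, 24 hr 37 C; CellTiter-Glo 30 min RT; luminescence. qHTS concentration-response, Hill-equation AC50. Tetraoctylammonium bromide positive control.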

[3] = Cell Viability - LYMP2-025 (AID 976);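 also: series mostly up to about 92 µM; cells exposed to compound for 24 h at 37 °C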
Procedure, shortened: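 Seed 2500 LYMP2-025 cells/well; 5 hr at 37 C; add compound; 24 hr at 37 C; add CellTiter-Glo; 30 min RT; read luminescence. AC50 from Hill-modelled concentration-response.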

[4] = Cell Viability - LYMP2-008 (AID 980); also: nearly all actives have a fitted effect of over 60% in size; also: potency is read from the fitted curve at half-maximal effect
Procedure, shortened: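 qHTS, human lymphoblastoid line, 2500 cells/well; 5 hr preincubation, 24 hr compound, 37 C. CellTiter-Glo ATP luminescence. AC50 via Hill equation. Tetraoctylammonium bromide positive control.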

[5] = Cell Viability - LYMP2-014 (AID 983);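 also: cells exposed to compound for 24 h at 37 °C; nearly all actives have a fitted effect of over 50% in size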; also: potency is read from the fitted curve at half-maximal effect
Procedure, shortened: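 Luminescent ATP signal (CellTiter-Glo, 30 min at room temperature) serves as the viability read-out after 24 hr compound exposure at 37 C. Cells were seeded at 2500 per well and settled 5 hr beforehand.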

[6] = Cell Viability - LYMP1-002 - Assay at 40 hr (AID 994); also: nearly all actives have a fitted effect of over 60% in size; also: potency is read from the fitted curve at half-maximal effect
Procedure, shortened: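 Luminescent ATP signal served as the viability readout, with decreases taken as toxicity. Cells were treated with compounds across a concentration range for 40 hours at 37 C, and AC50 values came from standard Hill modeling.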

[7] = target: Estrogen receptor (Homo sapiens) (UniProt P03372); test: qHTS assay for small molecule agonists of estrogen receptor alpha signaling (AID 588514; calls by dose curve; also: nearly all actives have a fitted effect of over 70% in size)
Chain of Estrogen receptor (Homo sapiens) (P03372 whole entry, looked up): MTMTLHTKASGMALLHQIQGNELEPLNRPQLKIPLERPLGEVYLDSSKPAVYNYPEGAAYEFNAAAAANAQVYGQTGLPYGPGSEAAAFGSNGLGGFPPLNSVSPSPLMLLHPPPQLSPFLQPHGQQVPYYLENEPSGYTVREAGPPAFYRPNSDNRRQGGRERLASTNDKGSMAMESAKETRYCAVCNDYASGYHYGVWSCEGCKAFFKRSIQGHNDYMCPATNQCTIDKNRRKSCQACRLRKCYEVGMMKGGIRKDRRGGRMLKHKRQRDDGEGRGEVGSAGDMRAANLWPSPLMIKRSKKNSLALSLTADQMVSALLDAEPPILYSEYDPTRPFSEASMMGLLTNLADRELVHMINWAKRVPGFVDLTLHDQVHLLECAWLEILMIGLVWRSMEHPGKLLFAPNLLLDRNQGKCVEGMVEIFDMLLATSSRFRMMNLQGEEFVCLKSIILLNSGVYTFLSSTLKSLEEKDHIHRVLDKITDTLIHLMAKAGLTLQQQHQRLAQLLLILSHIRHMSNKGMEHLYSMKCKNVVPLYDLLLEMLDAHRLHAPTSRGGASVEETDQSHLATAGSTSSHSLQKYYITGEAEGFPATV
Procedure, shortened: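 Cells were plated at 5000/well, incubated 4 hrs at 37 C, dosed with compound titration series, incubated 18 hrs at 37 C, loaded with CCF4 dye for 2 hrs at RT, then fluorescence was read.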

[8] = target: Vitamin D3 receptor (Homo sapiens) (UniProt P11473); test: qHTS assay for small molecule agonists of vitamin D receptor signaling (AID 588543; calls by dose curve)
Chain of Vitamin D3 receptor (Homo sapiens) (P11473 whole entry, looked up): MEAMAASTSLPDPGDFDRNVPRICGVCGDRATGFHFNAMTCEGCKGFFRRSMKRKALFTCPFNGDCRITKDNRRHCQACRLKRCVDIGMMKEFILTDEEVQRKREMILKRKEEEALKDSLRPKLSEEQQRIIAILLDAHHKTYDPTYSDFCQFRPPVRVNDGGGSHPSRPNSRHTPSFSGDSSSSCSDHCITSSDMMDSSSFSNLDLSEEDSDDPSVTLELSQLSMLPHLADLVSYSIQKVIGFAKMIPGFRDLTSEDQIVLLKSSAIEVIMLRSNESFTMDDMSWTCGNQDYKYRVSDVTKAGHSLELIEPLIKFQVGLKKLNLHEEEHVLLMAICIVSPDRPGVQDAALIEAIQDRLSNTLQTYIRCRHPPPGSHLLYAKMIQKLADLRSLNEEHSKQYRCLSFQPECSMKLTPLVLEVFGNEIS
Procedure, shortened: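 Measured: β-lactamase reporter activity (CCF4, 405 nm excitation, 460/530 nm emission) in HEK293T VDR-UAS-bla cells after 16 h compound exposure at 37 °C. Normalization against 50 nM 1α,25-dihydroxyvitamin D3 and DMSO; Hill-fit EC50.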

[9] = target: Voltage-gated inwardly rectifying potassium channel KCNH2 (Homo sapiens) (UniProt Q12809); test: qHTS Assay for Small Molecule Inhibitors of the Human hERG Channel Activity (AID 588834);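 also: top concentration of the series differs between compounds; lower thallium flux fluorescence means stronger hERG block; nearly all actives have a fitted effect of over 50% in size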
Chain of Voltage-gated inwardly rectifying potassium channel KCNH2 (Homo sapiens) (Q12809 whole entry, looked up): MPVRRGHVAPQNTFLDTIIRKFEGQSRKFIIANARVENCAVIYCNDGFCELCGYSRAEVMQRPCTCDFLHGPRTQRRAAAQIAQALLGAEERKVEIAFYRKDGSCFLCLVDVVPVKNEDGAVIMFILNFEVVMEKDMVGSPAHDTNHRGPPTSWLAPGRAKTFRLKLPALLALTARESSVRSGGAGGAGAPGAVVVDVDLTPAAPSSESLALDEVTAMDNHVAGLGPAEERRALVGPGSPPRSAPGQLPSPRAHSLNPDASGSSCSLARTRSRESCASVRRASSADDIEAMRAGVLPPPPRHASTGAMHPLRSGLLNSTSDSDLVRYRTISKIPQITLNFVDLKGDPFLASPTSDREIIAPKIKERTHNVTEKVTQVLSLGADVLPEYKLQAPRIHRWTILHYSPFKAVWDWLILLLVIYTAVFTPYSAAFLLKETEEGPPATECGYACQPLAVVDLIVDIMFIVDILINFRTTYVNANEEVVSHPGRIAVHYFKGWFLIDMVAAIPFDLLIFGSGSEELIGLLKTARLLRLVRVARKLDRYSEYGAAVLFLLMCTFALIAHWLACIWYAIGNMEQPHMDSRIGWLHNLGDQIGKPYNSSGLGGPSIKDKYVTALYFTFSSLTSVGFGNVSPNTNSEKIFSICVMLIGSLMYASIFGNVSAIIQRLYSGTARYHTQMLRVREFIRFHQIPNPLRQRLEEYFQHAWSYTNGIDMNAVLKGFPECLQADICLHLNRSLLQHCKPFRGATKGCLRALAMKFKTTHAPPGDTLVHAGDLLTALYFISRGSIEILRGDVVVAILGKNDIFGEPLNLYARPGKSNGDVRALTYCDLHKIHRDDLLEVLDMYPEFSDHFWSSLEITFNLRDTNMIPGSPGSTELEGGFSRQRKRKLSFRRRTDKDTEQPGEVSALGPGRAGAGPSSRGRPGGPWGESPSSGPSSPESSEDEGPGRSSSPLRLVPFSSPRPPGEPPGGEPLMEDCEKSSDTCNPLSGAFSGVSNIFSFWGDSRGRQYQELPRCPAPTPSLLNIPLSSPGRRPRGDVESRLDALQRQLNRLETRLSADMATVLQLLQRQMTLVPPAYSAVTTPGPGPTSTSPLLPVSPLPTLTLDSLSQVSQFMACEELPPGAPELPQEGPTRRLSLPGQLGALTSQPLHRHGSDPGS
Procedure, shortened: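 Blockade is seen as reduced FluxOR thallium-flux fluorescence in U2OS cells expressing hERG from a BacMam construct, in Opti-MEM with 2% FCS. Concentration-response data fitted to the Hill equation for AC50.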

[10] = Cell Viability - SK-N-SH (AID 435; calls by dose curve;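 also: potency is read from the fitted curve at half-maximal effect; compound exposure lasted 40 h at 37 °C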); settings: SK-N-SH neuroblastoma cell viability qHTS
Procedure, shortened: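 Human neuroblastoma line, 40 h exposure at 37 °C, ATP quantified via luciferase luminescence; DMSO and 100 uM tamoxifen define 0 and 100% inhibition for AC50 fitting.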

[11] = MultiTox-Fluor Cytotoxicity Assay - LYMP1-001 - Dead Cells (AID 946); also: potency is read from the fitted curve at half-maximal effect
Procedure, shortened: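 In this qHTS, 15 uM tetraoctylammonium bromide defined 100% and DMSO defined basal activity. Lymphoblastoid cells (LYMP1-001, 2500 per well) received compound for 16 hr at 37 C before a fluorogenic dead-cell substrate readout at 485/520 nm.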

[12] = Cell Viability - LYMP2-007 (AID 979);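 also: cells exposed to compound for 24 h before reading; nearly all actives have a fitted effect of over 60% in size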; also: potency is read from the fitted curve at half-maximal effect
Procedure, shortened: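 Luminescent ATP signal (CellTiter-Glo) serves as the viability read-out after 24 hr compound treatment of lymphoblastoid cells in complete medium at 37 C. Concentration-response data were fitted to the Hill equation to give AC50 values.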

[13] = Cell Viability - LYMP2-023 (AID 975);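 also: cells exposed to compound for 24 hours at 37 °C; nearly all actives have a fitted effect of over 55% in size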; also: potency is read from the fitted curve at half-maximal effect
Procedure, shortened: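 2500 cells/well, 5 hr 37 C; cpd 24 hr 37 C; CellTiter-Glo, 30 min RT; luminescence. qHTS conc-response, Hill fit -> AC50. Pos ctrl tetraoctylammonium bromide.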

[14] = target: Bile acid receptor (Homo sapiens) (UniProt Q96RI1); test: qHTS assay for small molecule antagonists of farnesoid X receptor signaling (AID 588526; calls by dose curve)
Chain of Bile acid receptor (Homo sapiens) (Q96RI1 whole entry, looked up): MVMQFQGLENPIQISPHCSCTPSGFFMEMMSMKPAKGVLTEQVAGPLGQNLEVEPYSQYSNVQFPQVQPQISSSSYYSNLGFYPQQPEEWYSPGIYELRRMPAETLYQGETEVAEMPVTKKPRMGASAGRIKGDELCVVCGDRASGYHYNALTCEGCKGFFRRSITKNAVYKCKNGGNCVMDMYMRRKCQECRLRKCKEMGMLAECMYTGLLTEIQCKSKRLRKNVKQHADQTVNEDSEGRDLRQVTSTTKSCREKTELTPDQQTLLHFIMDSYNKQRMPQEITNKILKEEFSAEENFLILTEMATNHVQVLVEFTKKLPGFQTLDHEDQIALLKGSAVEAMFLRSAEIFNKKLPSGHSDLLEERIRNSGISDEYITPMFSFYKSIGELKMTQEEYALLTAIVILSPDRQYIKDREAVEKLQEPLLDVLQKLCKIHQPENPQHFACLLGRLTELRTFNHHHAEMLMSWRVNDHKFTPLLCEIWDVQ
Procedure, shortened: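 Antagonist mode: titrated compounds tested against chenodeoxycholic acid stimulation (normalized to 50 uM CDCA and DMSO) in GeneBLAzer HEK293T cells for 16 h. Beta-lactamase read by CCF4 fluorescence; IC50 from Hill fits.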

[15] = target: Tumor necrosis factor (Homo sapiens) (UniProt P01375); test: qHTS assay to identify small molecules that stimulate Tumor Necrosis Factor-alpha (TNF-alpha) secretion (AID 651757; active = well fitted curve in the direction sought with a large enough effect in the signal ratio; the % refers to the signal ratio)
Chain of Tumor necrosis factor (Homo sapiens) (P01375 whole entry, looked up): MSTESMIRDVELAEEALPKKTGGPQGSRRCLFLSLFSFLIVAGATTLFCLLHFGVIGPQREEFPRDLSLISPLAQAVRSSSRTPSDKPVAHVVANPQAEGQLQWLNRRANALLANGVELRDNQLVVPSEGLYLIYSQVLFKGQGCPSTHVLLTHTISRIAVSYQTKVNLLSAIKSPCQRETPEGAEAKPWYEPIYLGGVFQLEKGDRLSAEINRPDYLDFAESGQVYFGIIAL
Procedure, shortened: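 Read-out is HTRF, a TR-FRET sandwich of cryptate- and XL665-labeled anti-TNF-alpha antibodies detecting cytokine secreted by THP-1 cells. Cells had been incubated with test compounds at 37 C for 17 hrs beforehand.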

[16] = target: Glucocorticoid receptor (Homo sapiens) (UniProt P04150); test: qHTS assay for small molecule antagonists of glucocorticoid receptor signaling (AID 588533; active = well fitted inhibition curve with a large enough effect in the signal ratio, with a control signal flat, not every such curve was filed as active; the % refers to the signal ratio)
Chain of Glucocorticoid receptor (Homo sapiens) (P04150 whole entry, looked up): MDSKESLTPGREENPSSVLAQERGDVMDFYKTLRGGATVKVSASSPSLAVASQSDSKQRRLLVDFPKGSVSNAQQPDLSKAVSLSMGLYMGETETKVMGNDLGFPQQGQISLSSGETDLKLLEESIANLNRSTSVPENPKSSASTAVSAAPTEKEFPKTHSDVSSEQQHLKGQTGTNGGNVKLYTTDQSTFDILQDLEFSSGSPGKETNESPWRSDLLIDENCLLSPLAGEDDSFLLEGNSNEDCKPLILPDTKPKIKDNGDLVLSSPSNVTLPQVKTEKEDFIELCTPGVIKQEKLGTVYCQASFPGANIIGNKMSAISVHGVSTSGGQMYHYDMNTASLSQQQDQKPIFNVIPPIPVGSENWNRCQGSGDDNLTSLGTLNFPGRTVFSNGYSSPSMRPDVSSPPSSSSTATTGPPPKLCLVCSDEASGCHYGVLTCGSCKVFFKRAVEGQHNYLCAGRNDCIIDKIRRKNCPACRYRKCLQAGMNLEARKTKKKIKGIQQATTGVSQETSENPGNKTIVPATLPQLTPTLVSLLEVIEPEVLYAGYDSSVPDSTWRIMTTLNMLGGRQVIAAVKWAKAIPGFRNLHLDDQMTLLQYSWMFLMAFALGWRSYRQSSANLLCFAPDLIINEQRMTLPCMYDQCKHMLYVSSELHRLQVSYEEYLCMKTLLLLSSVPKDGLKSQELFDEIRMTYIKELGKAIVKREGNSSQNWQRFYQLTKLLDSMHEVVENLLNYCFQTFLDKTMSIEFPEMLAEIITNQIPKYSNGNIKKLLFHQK
Procedure, shortened: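 Antagonist-mode qHTS: compound titrations added to GRE-bla HeLa cells, then dexamethasone 2 nM final; 18 h, 37 C. CCF4 FRET fluorescence normalized to dexamethasone and DMSO; IC50 from Hill fit.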

[17] = target: Vitamin D3 receptor (Homo sapiens) (UniProt P11473); test: qHTS assay for small molecule antagonists of vitamin D receptor signaling (AID 588541; calls by dose curve;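 also: receptor activated by calcitriol during compound treatment; series mostly up to about 77 µM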)
Procedure, shortened: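 VDR-UAS-bla HEK293T cells in 2% charcoal-stripped FBS were stimulated with 1-alpha,25-dihydroxyvitamin D3 (3 nM final) plus compound for 16 h at 37 C. The beta-lactamase CCF4 readout was normalized to 50 nM agonist and DMSO, and Hill fits gave IC50.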

Measured: Potency

O=C1c2ccccc2C(=O)C1(O)O
inactive: [1] | [2] | [3] | [4] | [5] | [6] | [7] | [8] | [9]

C=CC(C)(O)CCCC(C)CCCC(C)CCCC(C)C (stereo unspecified)
inactive: [10] > 92 µM | [11] | [3] | [12] | [4] | [5] | [6] | [7] | [9]

CCCCCCCC/C=C\CCCCCCCC(=O)N(CCO)CCO
inactive: [13] | [6] | [7] | [14] | [8] | [15]

C[Si](C)(C)Cl
inactive: [1] | [2] | [13] | [3] | [6] | [7] | [14] | [16] | [9] | [15]

OC1CCCCC1
inactive: [10] > 92 µM | [11] | [1] | [2] | [3] | [12] | [7] | [15]

O=[N+]([O-])c1cc(N(CCO)CCO)ccc1NCCO
inactive: [1] | [5] | [6] | [7] | [17] | [8]

Oc1cc(Cl)cc(Cl)c1Cl
inactive: [2] | [13] | [3] | [4] | [5] | [7] | [8]

CC/C=C/C/C=C/C/C=C/CCCCCCCC(=O)OCC
inactive: [11] | [16] | [17] | [15]
active: [1] 39.8 µM | [13] 39.8 µM | [5] 50.1 µM

C=C1CC[C@H](O)C/C1=C/C=C1\CCC[C@]2(C)[C@@H]([C@H](C)CCCC(C)C)CC[C@@H]12
inactive: [15]
active: [10] 47.1 µM | [11] 39.8 µM | [2] 50.1 µM | [13] 50.1 µM | [12] 50.1 µM | [4] 50.1 µM | [6] 50.1 µM

Cc1cc(-c2ccc(N=Nc3cc(S(=O)(=O)O)c4ccccc4c3N)c(C)c2)ccc1N=Nc1cc(S(=O)(=O)O)c2ccccc2c1N
inactive: [11] | [7] | [8] | [9]

O=C=Nc1ccc(Cl)c(Cl)c1
inactive: [7] | [15]
